Screen size: about 360,000 compounds; about 2,400 (0.67%) were called active. The sample as a whole holds a higher share of actives than the screen did. A number with no mark means an inactive call.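 The calls were made as follows: active = compounds whose normalised, plate-corrected inhibition of enzyme fluorescence in the single-dose primary screen is 50% or more; inactive = the rest.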
The compounds below were run against Fatty acid synthase (Homo sapiens) (UniProt P49327) (assay: FAS thioesterase domain inhibitors, primary screen, biochemical, fluorescence intensity, uHTS (AID 602261;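 also: 0% = DMSO with enzyme and 100% = substrate without enzyme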)). Conditions: recombinant FAS-TE, OMFH fluorogenic substrate, fluorescence endpoint; at 15 µM; hits give high values.
Fatty acid synthase (Homo sapiens), sequence (P49327 whole entry, looked up, the tested form may be a part): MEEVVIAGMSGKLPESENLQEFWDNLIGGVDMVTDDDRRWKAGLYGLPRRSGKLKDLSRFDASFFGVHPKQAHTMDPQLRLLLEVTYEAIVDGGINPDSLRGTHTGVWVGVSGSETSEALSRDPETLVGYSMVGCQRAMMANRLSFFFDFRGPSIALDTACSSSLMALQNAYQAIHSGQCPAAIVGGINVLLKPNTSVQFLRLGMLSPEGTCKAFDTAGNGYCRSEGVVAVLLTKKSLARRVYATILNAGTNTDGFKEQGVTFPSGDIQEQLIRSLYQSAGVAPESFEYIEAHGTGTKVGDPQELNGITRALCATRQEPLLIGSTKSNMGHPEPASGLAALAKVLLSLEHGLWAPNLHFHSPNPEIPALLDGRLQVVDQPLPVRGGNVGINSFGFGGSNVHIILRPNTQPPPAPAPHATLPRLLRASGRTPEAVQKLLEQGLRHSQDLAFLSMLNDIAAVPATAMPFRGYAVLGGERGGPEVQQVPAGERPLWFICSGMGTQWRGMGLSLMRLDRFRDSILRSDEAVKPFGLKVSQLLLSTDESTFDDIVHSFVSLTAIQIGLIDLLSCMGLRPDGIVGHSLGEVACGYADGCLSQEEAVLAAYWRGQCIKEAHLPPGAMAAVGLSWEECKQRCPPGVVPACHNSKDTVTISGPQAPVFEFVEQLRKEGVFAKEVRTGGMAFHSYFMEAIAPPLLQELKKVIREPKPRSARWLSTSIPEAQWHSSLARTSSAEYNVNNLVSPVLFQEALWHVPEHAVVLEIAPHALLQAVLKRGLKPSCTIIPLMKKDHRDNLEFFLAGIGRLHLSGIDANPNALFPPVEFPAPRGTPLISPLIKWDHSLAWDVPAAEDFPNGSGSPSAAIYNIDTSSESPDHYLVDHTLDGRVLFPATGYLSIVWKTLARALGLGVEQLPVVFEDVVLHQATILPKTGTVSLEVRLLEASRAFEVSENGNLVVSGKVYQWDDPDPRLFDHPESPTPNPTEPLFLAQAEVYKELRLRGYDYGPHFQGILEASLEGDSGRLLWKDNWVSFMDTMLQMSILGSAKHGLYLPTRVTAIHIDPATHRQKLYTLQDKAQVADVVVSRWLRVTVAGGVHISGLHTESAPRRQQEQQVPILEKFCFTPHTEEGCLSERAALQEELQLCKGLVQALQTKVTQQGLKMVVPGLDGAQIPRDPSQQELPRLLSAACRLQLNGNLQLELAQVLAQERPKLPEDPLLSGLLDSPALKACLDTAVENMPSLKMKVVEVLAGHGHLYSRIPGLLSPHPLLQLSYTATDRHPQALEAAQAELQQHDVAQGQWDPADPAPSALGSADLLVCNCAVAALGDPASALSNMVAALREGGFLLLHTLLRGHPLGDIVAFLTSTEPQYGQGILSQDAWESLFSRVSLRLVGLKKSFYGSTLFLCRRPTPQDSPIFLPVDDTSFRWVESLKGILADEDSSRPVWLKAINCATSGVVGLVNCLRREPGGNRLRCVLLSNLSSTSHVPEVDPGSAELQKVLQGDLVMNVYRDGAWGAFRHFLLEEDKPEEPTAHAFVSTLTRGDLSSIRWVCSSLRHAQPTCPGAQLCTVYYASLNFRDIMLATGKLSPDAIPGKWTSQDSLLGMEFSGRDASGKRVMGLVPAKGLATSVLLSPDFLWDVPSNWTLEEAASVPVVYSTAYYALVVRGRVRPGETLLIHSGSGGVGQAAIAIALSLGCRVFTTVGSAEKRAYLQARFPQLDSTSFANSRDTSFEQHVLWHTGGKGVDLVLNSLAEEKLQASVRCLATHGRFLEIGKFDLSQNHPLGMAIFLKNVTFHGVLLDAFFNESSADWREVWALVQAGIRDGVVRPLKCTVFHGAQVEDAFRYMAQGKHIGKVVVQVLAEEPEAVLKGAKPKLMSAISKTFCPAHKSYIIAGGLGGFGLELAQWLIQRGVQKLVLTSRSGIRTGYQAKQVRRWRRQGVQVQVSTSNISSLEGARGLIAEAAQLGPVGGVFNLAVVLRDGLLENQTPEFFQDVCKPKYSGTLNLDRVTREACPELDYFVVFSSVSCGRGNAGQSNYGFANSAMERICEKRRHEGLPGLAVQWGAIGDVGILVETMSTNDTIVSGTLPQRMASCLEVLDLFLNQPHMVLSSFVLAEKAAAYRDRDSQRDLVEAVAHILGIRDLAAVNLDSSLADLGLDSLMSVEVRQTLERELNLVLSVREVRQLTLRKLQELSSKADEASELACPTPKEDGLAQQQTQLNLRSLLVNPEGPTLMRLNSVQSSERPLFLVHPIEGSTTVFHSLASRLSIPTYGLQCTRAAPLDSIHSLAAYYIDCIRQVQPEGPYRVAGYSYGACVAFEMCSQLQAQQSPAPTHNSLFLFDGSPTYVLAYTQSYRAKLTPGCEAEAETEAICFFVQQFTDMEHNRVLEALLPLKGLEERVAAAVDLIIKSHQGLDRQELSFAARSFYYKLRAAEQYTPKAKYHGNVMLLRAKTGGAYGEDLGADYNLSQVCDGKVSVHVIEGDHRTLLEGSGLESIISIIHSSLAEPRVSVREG

SMILES | inhibition
CCOC(=O)C(O)(c1ccc(N=Cc2ccccc2O)c(C)c1)C(F)(F)F (stereo not given) | -4.3%
CC(=O)c1ccc(OC(NC(=O)Cc2ccccc2)C(Cl)(Cl)Cl)cc1 (stereo not given) | 11.2%
O=C1C2(Cl)C3(Cl)C4(Cl)C(Cl)(Cl)C5(Cl)C3(Cl)C1(Cl)C5(Cl)C24Cl (stereo not given) | 72.1% (active)
CCCCCCCCCCCCn1ccc(=N)cc1 | -0.8%
c1cncc(CNCCc2c[nH]c3ccccc23)c1 | 5.2%
O=c1[nH]c2ccccc2n1C1CCN(C(c2ccccc2)c2nnnn2Cc2ccccc2)CC1 (stereo not given) | 18.3%
CCOC(=O)[C@]12Cc3ccccc3[C@H]1N(C1CCCCC1)C(=O)c1cc(OC)ccc12 | 67.5% (active)
CCOc1ccc(CN(CCCl)CCCl)cc1C(=O)OC | -5.1%
CCOC(=O)[C@]12Cc3cc(OC)ccc3[C@H]1N(C(C)C)C(=O)c1ccccc12 | 36.7%
O=c1[nH]c2ccccc2n1C1CCN(C(c2ccnc3ccccc23)c2nnnn2Cc2ccccc2)CC1 (stereo not given) | 5.1%
COC(=O)C1=C(c2ccc3ccccc3c2)C[C@@H]2CC[C@H]1N2C(=O)NCCO | -1.8%
CC(C)Oc1cccc(C(=O)C2CCCN(C3CCOCC3)C2)c1 (stereo not given) | -0.1%
O=C(O)CCn1cc(C=C2C(=O)NC(=S)NC2=O)c(-c2cccc(Br)c2)n1 | -3.4%
COc1ccc(-n2nnnc2C(c2cccc3ccccc23)N2CCC(n3c(=O)[nH]c4ccccc43)CC2)cc1 (stereo not given) | 87.1% (active)
COc1ccc2c(c1O)-c1cccc3c1[C@@H](C2)N(C)CC3 | -2.4%
CN(C)CC1CCCCC1OC(=O)c1ccc(Cl)c(Cl)c1 (stereo not given) | -3.1%
O=C1NCN(c2ccccc2)C12CCN(C(c1cccs1)c1nnnn1C1CCCCC1)CC2 (stereo not given) | 14.5%
O=C(NC1CCCCC1)N1Cc2cc(N3CCCCC3)ccc2-n2nncc2C1 | -2.8%
COc1cccc(C(c2nnnn2-c2ccc3c(c2)OCCO3)N2CCC3(CC2)C(=O)NCN3c2ccccc2)c1OC (stereo not given) | 62% (active)
Cc1ccc(-c2cc(C(=O)N3CCC4(CC3)OCCO4)no2)cc1 | 1.5%
